# Shown is part of a subset that was picked to be rich in the strongest signals.
# B1: EEA (Euonymus europaeus) (protein)
# chain: MASTIIATGPTYRVYCRAAPNYNMIVGKGVAFLAPIDETNELQYWYKDDTYSYIKDEAGLPAFSLVNKATGLTLKHSNHHPVPVKLVTYNPNVVDESVLWSQADDRGDGYSAIRSLTNPASHLEAAPLNDWSYNGAIIMGGVWIDAYNQQWKIEPHTG
# Experiments:
# Assay in all cases: glycan array binding signal (z-score within array); higher = stronger binding
# Conditions in all cases: glycan notation: IUPAC condensed, linker removed
# [1] = biological target: Gal(b1-4)GlcNAc(b1-3)Gal(b1-4)GlcNAc(b1-3)Gal(b1-4)GlcNAc(b1-3)Gal(b1-4)GlcNAc(b1-3)Gal(b1-4)GlcNAc(b1-3)Gal(b1-4)GlcNAc(b1-2)Man(a1-3)[Gal(b1-4)GlcNAc(b1-3)Gal(b1-4)GlcNAc(b1-3)Gal(b1-4)GlcNAc(b1-3)Gal(b1-4)GlcNAc(b1-3)Gal(b1-4)GlcNAc(b1-3)Gal(b1-4)GlcNAc(b1-2)Man(a1-6)]Man(b1-4)GlcNAc(b1-4)GlcNAc
# Procedure, shortened: (§1)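 Glycan array data came from 3228 arrays in the Consortium for Functional Glycomics database, and only arrays with an available protein sequence were kept. Glycan names were put into IUPAC-condensed notation, and columns mapping to the same glycan were averaged. The binding signal is a within-array Z-score, averaged across arrays of one protein sequence run at different concentrations or buffers and across linkers. A negative Z-score can be read as non-binding.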
# [2] = biological target: Gal3S(b1-4)GlcNAc
# Procedure, shortened: as §1
# [3] = biological target: Gal3S(b1-4)GlcNAc6S
# Procedure, shortened: as §1
# [4] = biological target: Gal6S(b1-4)GlcNAc6S
# Procedure, shortened: as §1
# [5] = biological target: GalNAc(b1-3)Gal
# Procedure, shortened: as §1
# [6] = biological target: GalNAc(b1-4)GlcNAc(b1-2)Man(a1-3)[GalNAc(b1-4)GlcNAc(b1-2)Man(a1-6)]Man(b1-4)GlcNAc(b1-4)GlcNAc
# Procedure, shortened: as §1
# [7] = biological target: GlcNAc(b1-2)Gal(b1-3)GalNAc
# Procedure, shortened: as §1
# [8] = biological target: GlcNAc(b1-2)Man(a1-3)[GlcNAc(b1-2)Man(a1-6)]Man(b1-4)GlcNAc(b1-4)GlcNAc
# Procedure, shortened: as §1
# [9] = biological target: GlcNAc(b1-2)Man(a1-3)[GlcNAc(b1-4)][GlcNAc(b1-2)Man(a1-6)]Man(b1-4)GlcNAc(b1-4)GlcNAc
# Procedure, shortened: as §1
# [10] = biological target: GlcNAc(b1-2)[GlcNAc(b1-6)]Man(a1-6)[GlcNAc(b1-2)Man(a1-3)]Man(b1-4)GlcNAc(b1-4)[Fuc(a1-6)]GlcNAc
# Procedure, shortened: as §1
# [11] = biological target: GlcNAc(b1-3)Gal(b1-4)GlcNAc(b1-3)Gal(b1-4)GlcNAc(b1-3)Gal(b1-4)GlcNAc(b1-3)Gal(b1-4)GlcNAc(b1-2)Man(a1-3)[GlcNAc(b1-3)Gal(b1-4)GlcNAc(b1-3)Gal(b1-4)GlcNAc(b1-3)Gal(b1-4)GlcNAc(b1-3)Gal(b1-4)GlcNAc(b1-2)Man(a1-6)]Man(b1-4)GlcNAc(b1-4)[Fuc(a1-6)]GlcNAc
# Procedure, shortened: as §1
# [12] = biological target: GlcNAc(b1-6)GalNAc
# Procedure, shortened: as §1
# [13] = biological target: Kdn(a2-3)Gal(b1-4)Glc
# Procedure, shortened: as §1
# [14] = biological target: Neu5Ac(a2-3)Gal(b1-3)GlcNAc(b1-6)GalNAc
# Procedure, shortened: as §1
# [15] = biological target: Neu5Ac(a2-3)Gal(b1-3)GlcNAc6S
# Procedure, shortened: as §1
# [16] = biological target: Neu5Ac(a2-3)Gal(b1-3)[Fuc(a1-4)]GlcNAc(b1-3)Gal(b1-3)[Fuc(a1-4)]GlcNAc
# Procedure, shortened: as §1
# [17] = biological target: Neu5Ac(a2-3)Gal(b1-4)GlcNAc(b1-2)[Neu5Ac(a2-3)Gal(b1-4)GlcNAc(b1-6)]Man(a1-6)[Neu5Ac(a2-3)Gal(b1-4)GlcNAc(b1-2)Man(a1-3)]Man(b1-4)GlcNAc(b1-4)GlcNAc
# Procedure, shortened: as §1
# [18] = biological target: Neu5Ac(a2-3)Gal(b1-4)[Fuc(a1-3)]GlcNAc(b1-6)[Gal(b1-3)]GalNAc
# Procedure, shortened: as §1
# [19] = biological target: Neu5Ac(a2-3)Gal6S(b1-4)GlcNAc
# Procedure, shortened: as §1
# [20] = biological target: Neu5Ac(a2-3)[GalNAc(b1-4)]Gal(b1-4)GlcNAc(b1-3)GalNAc
# Procedure, shortened: as §1
# [21] = biological target: Neu5Ac(a2-6)Gal(b1-3)GlcNAc(b1-3)[Gal(b1-4)GlcNAc(b1-6)]Gal(b1-4)Glc
# Procedure, shortened: as §1
# [22] = biological target: Neu5Ac(a2-6)Gal(b1-4)GlcNAc(b1-2)Man(a1-6)[Gal(b1-4)GlcNAc(b1-2)Man(a1-3)]Man(b1-4)GlcNAc(b1-4)GlcNAc
# Procedure, shortened: as §1
# [23] = biological target: Neu5Ac(a2-6)Gal(b1-4)GlcNAc(b1-2)[Neu5Ac(a2-6)Gal(b1-4)GlcNAc(b1-6)]Man(a1-6)[Neu5Ac(a2-6)Gal(b1-4)GlcNAc(b1-2)Man(a1-3)][GlcNAc(b1-4)]Man(b1-4)GlcNAc(b1-4)GlcNAc
# Procedure, shortened: as §1
# [24] = biological target: Neu5Ac(a2-8)Neu5Ac(a2-3)Gal(b1-4)GlcNAc
# Procedure, shortened: as §1
# [25] = biological target: Neu5Ac(a2-8)Neu5Ac(a2-8)Neu5Ac(a2-3)[GalNAc(b1-4)]Gal(b1-4)Glc
# Procedure, shortened: as §1
# [26] = biological target: Neu5Gc(a2-3)Gal(b1-4)Glc
# Procedure, shortened: as §1
# [27] = biological target: Neu5Gc(a2-3)Gal(b1-4)GlcNAc(b1-3)Gal(b1-4)GlcNAc(b1-2)Man(a1-3)[Neu5Gc(a2-3)Gal(b1-4)GlcNAc(b1-3)Gal(b1-4)GlcNAc(b1-2)Man(a1-6)]Man(b1-4)GlcNAc(b1-4)GlcNAc
# Procedure, shortened: as §1
# [28] = biological target: Neu5Gc(a2-3)Gal(b1-4)[Fuc(a1-4)]GlcNAc
# Procedure, shortened: as §1
binder,measurement,setting,value
B1,glycan array binding signal (z-score),[1],-0.159
same,glycan array binding signal (z-score),[2],-0.217
same,glycan array binding signal (z-score),[3],-0.14
same,glycan array binding signal (z-score),[4],-0.097
same,glycan array binding signal (z-score),[5],-0.178
same,glycan array binding signal (z-score),[6],0.509
same,glycan array binding signal (z-score),[7],-0.138
same,glycan array binding signal (z-score),[8],-0.152
same,glycan array binding signal (z-score),[9],-0.242
same,glycan array binding signal (z-score),[10],-0.204
same,glycan array binding signal (z-score),[11],-0.221
same,glycan array binding signal (z-score),[12],-0.056
same,glycan array binding signal (z-score),[13],-0.177
same,glycan array binding signal (z-score),[14],-0.187
same,glycan array binding signal (z-score),[15],-0.092
same,glycan array binding signal (z-score),[16],-0.246
same,glycan array binding signal (z-score),[17],-0.137
same,glycan array binding signal (z-score),[18],-0.043
same,glycan array binding signal (z-score),[19],-0.212
same,glycan array binding signal (z-score),[20],0.46
same,glycan array binding signal (z-score),[21],-0.232
same,glycan array binding signal (z-score),[22],-0.233
same,glycan array binding signal (z-score),[23],-0.179
same,glycan array binding signal (z-score),[24],-0.253
same,glycan array binding signal (z-score),[25],-0.063
same,glycan array binding signal (z-score),[26],-0.084
same,glycan array binding signal (z-score),[27],-0.183
same,glycan array binding signal (z-score),[28],-0.482
